# Screening results deposited in PubChem BioAssay by National Center for Advancing Translational Sciences (NCATS).
# DT40 TDP1 no CPT: qHTS for Inhibitors of human tyrosyl-DNA phosphodiesterase 1 (TDP1): qHTS in cells in absence of CPT; DT40 Tdp1-/- hTDP1 cells, no CPT, ATP luminescence, 48 h; Potency, µM (titrated, usually from 46.2 µM), inactives show top-dose activity change, negative = growth inhibition, hits mostly inhibitors; 420,000 tested, 15% active; AID 686978, 2013; further: potency means the concentration at half of the fitted maximal effect; nearly all actives have a fitted effect of over 55% in size
#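 Readout: luminescence from CellTiter-Glo after 30 min in the dark at RT. Cells: DT40 Tdp1-/- with stable hTDP1, 400/well. Exposure: compounds alone, ≥48 hr, 37 °C.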
# DT40 TDP1 CPT: growth inhibition of DT40 Tdp1-/-;hTDP1 cells with camptothecin (screen for TDP1 inhibitors). chicken DT40 Tdp1-/-;hTDP1 cells + 20 nM CPT, ATP luminescence, 48 h. Potency, µM (top dose mostly 46.2 µM), without a hit: at the top dose activity change, negative = growth inhibition, most hits filed as inhibitors. 420,000 tested, 12% active; further: potency means the concentration at half of the fitted maximal effect; nearly all actives have a fitted effect of over 55% in size
#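 Chicken DT40 Tdp1-/- cells stably complemented with human TDP1 were seeded at 400 cells/well in medium containing 20 nM camptothecin, exposed to pin-transferred compounds, and grown at 37 °C for at least 48 hr. Viability was read as ATP luminescence.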
# HT1080 IDH1KD tx: kills HT-1080 cells with IDH1 knockdown; HT-1080 IDH1 knockdown viability, ATP luminescence, 48 h; Potency, µM (top dose mostly 46.1 µM), for the others: at the highest dose activity, negative = toxicity, actives largely listed as cytotoxic; 360,000 tested, 2% active;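 further: potency means the concentration at half of the fitted maximal effect; 0% = DMSO wells and -100% = cell-free medium wells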
#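 Knockdown cells (IDH1KD HT-1080) received compounds 2 h after plating at 750 cells/well and were kept 48 h at 37 °C in 5% FBS RPMI. A CellTiter-Glo luminescence read gave % activity for curve fitting.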
# IL1B secr inh: inhibitors of inflammasome signaling (IL-1 beta secretion). THP-1 LPS/ATP IL-1B secretion, AlphaLISA, 16 h; stronger effect = lower value. activity change, % at 57.5 µM. 360,000 tested, 4.7% active. AID 743279; in the data active means activity change below about -50%; inconclusive means mostly about -30% to -49%
#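 Secreted IL-1B measured by AlphaLISA bead assay after 16 h compound exposure of THP-1 cells; compounds (final up to 57.5 uM) added 1 h before LPS (250 ng/mL) and ATP (1.25 mM) stimulation; lower signal means less secretion.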
# ELG1 repair inh: ELG1-dependent DNA repair inhibition. HEK293T ELG1-luciferase reporter, luminescence, 16 h; DNA damage induced by 5-fluorouridine. Potency, µM (top dose mostly 46.1 µM), without a hit: at the top dose activity change, negative = inhibition, hits mostly inhibitors. 330,000 tested, 2.3% active; further: potency means the concentration at half of the fitted maximal effect; nearly all actives have a fitted effect of over 55% in size
#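 HEK293T cells expressing luciferase-tagged ELG1 (2,000/well) received 5-Fluorouridine plus compound or DMSO for 16 hr at 37 °C. Luciferase was read by ONE-Glo luminescence after 30 min at room temperature.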
# HT1080-NT tox: kills 2HG-producing HT-1080-NT fibrosarcoma cells. 360,000 tested, 1.6% active. HT-1080-NT fibrosarcoma viability, CellTiter-Glo ATP luminescence, 48 h. Potency, µM (series often up to 46.1 µM), for inactives: at the top dose activity, negative = less viability, most hits filed as cytotoxic;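 further: NT is the 2HG producing partner of a matched IDH1 knockdown line; potency means the concentration at half of the fitted maximal effect; 0% = DMSO-treated cells and -100% = media-only wells without cells; nearly all actives have a fitted effect of over 55% in size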
#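 Toxicity toward the 2HG-producing NT line was scored as %Activity, normalised to DMSO and no-cell wells, from CellTiter-Glo luminescence after 48 hours' treatment.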
# An asterisk follows results filed as active; u = inconclusive; x = not tested or not shown; [ ] = dose if it differs, or a comment. Only some compounds are listed: those with a hit (about 19% of all), similar ones and a draw of the others. Unless noted, the call rests on the fitted dose curve; in most records, active means well fitted curve in the direction sought with a large enough effect; inconclusive means small, poorly fitted or top-dose-only effect, or another doubt; inactive means no such curve, though single readings can be large; an effect the other way counts as inactive or inconclusive. Unless noted, on the % scale 0 is the no-effect control and ±100 the full control effect.
SMILES,DT40 TDP1 no CPT,DT40 TDP1 CPT,HT1080 IDH1KD tx,IL1B secr inh,ELG1 repair inh,HT1080-NT tox
Nc1c(C(=O)OCc2ccccc2)c2nc3ccccc3nc2n1Cc1cccs1,u,u,u,-90*,21µM*,u
O=C1NCN(c2ccccc2)C12CCN(C(c1nnnn1-c1ccc3c(c1)OCCO3)C1CC1)CC2 (centres undefined),13µM*,23µM*,u,-12,x,u
c1ccc(N2[C@@H]3CC[C@H]2c2ccncc2C3)cc1,7%,18%,11%,u,x,0%
Cc1nc2c(c(=O)[nH]1)C(c1ccc([N+](=O)[O-])cc1)c1c(c3ccccc3oc1=O)O2 (centres undefined),u,-26%,5%,-4,u,6%
CCc1ccc(CNCCc2c[nH]c3ccccc23)cc1,26µM*,u,-1%,-52*,-17%,-17%
Cc1ccccc1-c1ccc2c(c1)C1c3c(-c4ccccc4)nnn3-c3ccccc3C(=O)N1CC2 (centres undefined),29µM*,21µM*,-8%,51,x,-6%
COc1ccccc1NC(=O)COC(=O)c1cn(C)c2ccccc12,u,u,5%,-4,-27%,-1%
COc1ccc(-n2c(O)c(C(C)=NCCc3c[nH]c4ccccc34)c(=O)[nH]c2=O)cc1,u,-20%,-2%,24,-9%,-3%
Cc1cccc(NC(=O)CSc2nc3ccccc3c(=O)n2C)c1C,4.1µM*,8.2µM*,-1%,-10,x,1%
CC[C@H]1c2ccccc2[C@@H]2CC[C@H]1N2c1ccccc1,-7%,-4%,1%,26,x,8%
CCOC(=O)c1c(N)n(CCN2CCCCC2)c2nc3ccccc3nc12,-27%,-17%,-6%,-83*,u,-2%
CCOc1ccccc1NC(=O)c1sc2nc3c(cc2c1N)CN(Cc1ccccc1)CC3,23µM*,16µM*,x,x,x,x
COc1ccccc1CN1CCN(C(=O)COc2ccc3ccccc3c2)CC1,-15%,u,-12%,-5,1%,-12%
CC1(C)C(=O)[C@@H]2OC2[C@@]2(C)C1CC(O)[C@]1(C)C2CC[C@@]2(C)C(c3ccoc3)OC(=O)C3OC312 (some centres undefined),u,-26%,x,x,x,x
CCC(C)NC(=O)c1c(N)n(CC2CCCO2)c2nc3ccccc3nc12 (centres undefined),-29%,-14%,-18%,-57*,21µM*,-28%
COc1ccc(OCC(=O)N2CCN(Cc3cc(=O)n4nc(-c5ccc(OC)cc5)sc4n3)CC2)cc1,21µM*,15µM*,x,x,x,x
CC(=O)OC1(c2ccccc2)CCN(CCc2ccccc2)CC1,22µM*,u,x,x,x,x
CC[C@H](C)C(=O)O[C@H]1C[C@H](O)C=C2C=C[C@H](C)[C@H](CC[C@@H](O)C[C@@H](O)CC(=O)O)[C@H]21,-27%,u,x,x,x,x
Cc1c(Cl)ccc2sc(N3CCN(C(=O)CCS(=O)(=O)c4ccc(F)cc4)CC3)nc12,0.46µM*,0.58µM*,x,x,x,x
COC(=O)Cn1cc(C=C2C(=O)N(C)C(=O)N(C)C2=O)c2ccccc21,7%,0%,6%,14,8%,8%
COc1ccc2c3c1OC1[C@H](O)CCC4[C@@H](C2)N(C)CC[C@]314 (some centres undefined),-6%,-12%,-4%,23,4%,7%
O=C1CN=C(c2cc([N+](=O)[O-])ccc2Cl)c2cc([N+](=O)[O-])ccc2N1,-19%,0%,-17%,-12,x,0%
O=C(COc1ccccc1)N1CCN(Cc2c[nH]c3ccccc23)CC1,8.2µM*,3.7µM*,-12%,8,-22%,-10%
CNNC,-1%,-25%,x,x,x,x
CC(C)CN1CC[C@@]2(CCCN(C(=O)c3ccncc3)C2)C1,0%,14%,x,x,x,x
